Experimental data from PubChem BioAssay (NCI).
The panel holds about 79,000 compounds, 15% with a hit somewhere; the sample as a whole holds those more often. Unmarked numbers belong to inactive results. Active and inactive are the calls of the source. No stated cut-off is given here; in the data, active means growth inhibition above about 70%; inactive means the rest.

What was measured:
[1] = NCI Yeast Anticancer Drug Screen. Data for the rad50 strain (AID 155);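 further: 0% = growth of vehicle-only cultures of the same strain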; conditions: S. cerevisiae rad50 strain growth inhibition, active compounds read high
How it was run: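 DNA repair mutant yeast, compound exposure, growth read-out; inhibition is taken relative to vehicle.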

[2] = NCI Yeast Anticancer Drug Screen. Data for the mec2-1 strain (AID 157); conditions: S. cerevisiae mec2-1 strain, active compounds read high
How it was run: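 Using mec2-1 yeast: add compound, measure growth, express inhibition versus vehicle-treated cultures.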

[3] = NCI Yeast Anticancer Drug Screen. Data for the sgs1 mgt1 strain (AID 161);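 further: 0% = growth of cultures given vehicle only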; conditions: S. cerevisiae sgs1 mgt1 strain, active compounds read high
How it was run: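 Yeast cells carrying a defined DNA-repair defect were exposed to test compounds. Growth inhibition was measured relative to vehicle-treated controls.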

[4] = NCI Yeast Anticancer Drug Screen. Data for the cln2 rad14 strain (AID 165);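 further: 0% = growth equal to vehicle treated cultures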; conditions: S. cerevisiae cln2 rad14 strain, active compounds read high
How it was run: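 Yeast strain cln2 rad14, bearing defects in cell cycle control and DNA repair, serves as the test system; values reflect growth inhibition compared with vehicle.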

[5] = NCI Yeast Anticancer Drug Screen. Data for the bub3 strain (AID 167); conditions: S. cerevisiae bub3 mutant strain, active compounds read high
How it was run: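 In this screen, a yeast mutant lacking normal mitotic checkpoint function is challenged with compound. Relative growth versus vehicle gives the inhibition value.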

[6] = NCI Yeast Anticancer Drug Screen. Data for the mlh1 rad18 strain (AID 175); conditions: S. cerevisiae mlh1 rad18 strain growth inhibition, active compounds read high
How it was run: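 Steps: expose repair-defective yeast to compound; measure growth; express inhibition against vehicle-treated controls.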

[7] = at 5.0 µM (retest, dose inferred, filed as 0.5)
[8] = at 50.0 µM (retest, dose inferred, filed as 5.0)

Row | Structure (SMILES) | growth inhibition [1, 7] | growth inhibition [1, 8] | growth inhibition ([1]; at 50.0 µM) | growth inhibition [2, 7] | growth inhibition [2, 8] | growth inhibition ([2]; at 50.0 µM) | growth inhibition [3, 7] | growth inhibition [3, 8] | growth inhibition ([3]; at 50.0 µM) | growth inhibition [4, 7] | growth inhibition [4, 8] | growth inhibition ([4]; at 50.0 µM) | growth inhibition [5, 7] | growth inhibition [5, 8] | growth inhibition ([5]; at 50.0 µM) | growth inhibition [6, 7] | growth inhibition [6, 8] | growth inhibition ([6]; at 50.0 µM)
1 | CCCCCCCCCc1ccc(OCC(O)CO)cc1 (centres undefined) | -3% | 98% (active) | 99.6% (active) | -1% | 99% (active) | 99.7% (active) | 2% | 99% (active) | 99.8% (active) | -11% | 98% (active) | 99.5% (active) | -9% | 98% (active) | 99.8% (active) | -4% | 98% (active) | 99.5% (active)
2 | COC12C=CC(CC1)C1=C2C(=O)c2nc(C)c(C)nc2C1=O (centres undefined) | -1% | 27% | 30.8% | 9% | 20% | 7.5% | -1% | 39% | 33.6% | 21% | 3% | 20.8% | 5% | 8% | 20.8% | 12% | 52% | 34.2%
3 | Nc1ccc(Oc2ccccc2)cc1 | 2% | 38% | 67.5% | -3% | 7% | 33.9% | -9% | 37% | 75.6% (active) | -1% | 1% | 1.2% | 0% | -18% | 25.4% | -3% | 28% | 54.8%
4 | CCOC(=O)c1cnn(-c2ccccc2)c1N | 62% | 98% (active) | 88.8% (active) | 26% | 99% (active) | 92.8% (active) | 18% | 98% (active) | 89.4% (active) | 15% | 97% (active) | 86.6% (active) | 63% | 98% (active) | 90.2% (active) | 23% | 98% (active) | 88.2% (active)
5 | CCCCCCCCCCCC(=O)OCCN(CC)CC | 3% | 99% (active) | 95.8% (active) | -1% | 99% (active) | 98.6% (active) | 4% | 99% (active) | 65.5% | 0% | 99% (active) | 97.9% (active) | -3% | 98% (active) | 93.2% (active) | -2% | 99% (active) | 98% (active)
6 | C(=C\c1cccc2ccccc12)/c1ccncc1 | 8% | 97% (active) | 98.9% (active) | -19% | 99% (active) | 99.2% (active) | -14% | 98% (active) | 99.2% (active) | -2% | 96% (active) | 99% (active) | 4% | 97% (active) | 98.5% (active) | -11% | 98% (active) | 99.1% (active)
7 | Cc1c(C)c(C[P+](CCP(c2ccccc2)c2ccccc2)(c2ccccc2)c2ccccc2)c(C)c(C)c1C[P+](CCP(c1ccccc1)c1ccccc1)(c1ccccc1)c1ccccc1 | 18% | 36% | 29.8% | 11% | 13% | 16.5% | 7% | 41% | 59.5% | -14% | 2% | -1.3% | 14% | 21% | -5.8% | 13% | 33% | 35.2%
8 | COC(=O)C12CCC(C)(C)CC1C1=CCC3C4(C)CC(O)C(O)C(C)(C(=O)OC)C4CCC3(C)C1(CO)CC2 (centres undefined) | 30% | 97% (active) | 91.5% (active) | 30% | 99% (active) | 91.7% (active) | 15% | 99% (active) | 91.8% (active) | 39% | 99% (active) | 91.4% (active) | 26% | 99% (active) | 88.8% (active) | 31% | 98% (active) | 85.8% (active)
9 | Cc1cc(S(=O)(=O)Nc2n[nH]c(-c3ccccn3)n2)c(S)cc1Cl | -10% | 92% (active) | 73.8% (active) | 27% | 84% (active) | 53.8% | 18% | 88% (active) | 55% | -4% | 85% (active) | 49% | -29% | 93% (active) | 69.3% | 0% | 88% (active) | 56%
10 | C/C(=N\NC(=S)N/N=C(\C)c1ccccn1)c1ccccn1 | 93% (active) | 99% (active) | 88.2% (active) | 90% (active) | 99% (active) | 91.5% (active) | 88% (active) | 99% (active) | 84.7% (active) | 93% (active) | 98% (active) | 88.2% (active) | 95% (active) | 99% (active) | 87.9% (active) | 93% (active) | 99% (active) | 83% (active)
11 | Cc1nc(Nc2ccccc2)sc1C(=O)NNc1ccc([N+](=O)[O-])cc1[N+](=O)[O-] | 19% | 19% | 12.6% | 7% | 7% | 40.2% | -6% | -6% | 60.8% | 14% | 14% | 28.4% | 15% | 15% | 43% | 20% | 20% | 66.2%
12 | N#CC(C#N)=Cc1ccc(Oc2ccccc2)cc1 | 2% | 31% | 88.2% (active) | -21% | 54% | 82.1% (active) | 13% | 56% | 58.9% | 25% | 62% | 66.3% | -6% | 90% (active) | 83.7% (active) | 2% | 77% (active) | 73.9% (active)
13 | Cc1ccccc1C(=N)c1ccccc1Cc1cccc2ccccc12 | 9% | 93% (active) | 92.5% (active) | -10% | 91% (active) | 88.5% (active) | -1% | 92% (active) | 93.2% (active) | -11% | 87% (active) | 78.9% (active) | -9% | 93% (active) | 88.4% (active) | 0% | 91% (active) | 91.2% (active)
14 | Cn1c2c(c3ccccc31)CCN(CCN1CCN(c3cccc(Cl)c3)CC1)C2=O | 34% | 34% | 88.8% (active) | 7% | 7% | 85.1% (active) | 1% | 1% | 87.8% (active) | 15% | 15% | 91.3% (active) | -17% | -17% | 87.8% (active) | 10% | 10% | 80.6% (active)
15 | O=C1c2ccccc2C(=O)c2c1cccc2[N+](=O)[O-] | 84% (active) | 90% (active) | 90.9% (active) | 67% | 86% (active) | 73% (active) | 80% (active) | 88% (active) | 86% (active) | 69% | 86% (active) | 85.2% (active) | 82% (active) | 88% (active) | 71.4% (active) | 85% (active) | 90% (active) | 83.8% (active)
16 | O=C1c2scc(-c3ccccc3)c2-n2cccc21 | -6% | 96% (active) | 78.5% (active) | -10% | 95% (active) | 90.1% (active) | 2% | 87% (active) | 82.5% (active) | 10% | 81% (active) | 80.8% (active) | -16% | 94% (active) | 79% (active) | -16% | 94% (active) | 88.2% (active)
17 | [C-]#[N+]C(C)(c1ccccc1)c1ccccc1 | -117% | 70% (active) | 95.5% (active) | -34% | 47% | 93.2% (active) | -48% | 79% (active) | 95.5% (active) | -59% | 47% | 90.1% (active) | -45% | 80% (active) | 94.2% (active) | -101% | 76% (active) | 94.4% (active)
18 | Cc1ccc(S(=O)(=O)OC(COC(=O)c2ccc([N+](=O)[O-])cc2)C2OC(C)(C)OC2C(SCc2ccccc2)SCc2ccccc2)cc1 (centres undefined) | 4% | 10% | 96.8% (active) | 5% | 1% | 86.5% (active) | -1% | 5% | 95.5% (active) | 2% | 8% | 39.2% | 17% | 23% | 89% (active) | 6% | -2% | 93.7% (active)
